Experimental data published in the supplement of paper PMC12645437, “Orthogonal IMiD-Degron Pairs Induce Selective Protein Degradation in Cells” (ACS Chemical Biology, 2025).
The full ranking holds about 8,300 sequences; the median of “log2 fold change of degron read counts, EGFP-low vs EGFP+ sorted cells (limma voom), compound-induced degradation” is about -1.1, and the highest 2% start at about 3.2. This excerpt belongs to a sample that is enriched for the highest values.

Target: T1, CRBN, Q96SW2
T1 chain: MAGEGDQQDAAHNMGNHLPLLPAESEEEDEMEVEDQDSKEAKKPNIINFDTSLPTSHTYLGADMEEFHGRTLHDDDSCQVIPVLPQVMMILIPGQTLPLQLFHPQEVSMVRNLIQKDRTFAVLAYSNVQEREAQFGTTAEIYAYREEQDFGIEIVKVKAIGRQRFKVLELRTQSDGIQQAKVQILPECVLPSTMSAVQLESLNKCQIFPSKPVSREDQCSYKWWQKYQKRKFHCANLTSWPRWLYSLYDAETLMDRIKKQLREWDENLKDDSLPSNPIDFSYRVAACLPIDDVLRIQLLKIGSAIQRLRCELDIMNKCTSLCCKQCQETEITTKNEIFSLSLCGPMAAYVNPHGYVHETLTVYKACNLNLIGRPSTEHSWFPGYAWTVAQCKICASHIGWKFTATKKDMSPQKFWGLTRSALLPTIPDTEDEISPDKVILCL
Assay: log2 fold change of degron read counts, EGFP-low vs EGFP+ sorted cells (limma voom), compound-induced degradation; higher = more compound-induced degradation of the degron-EGFP fusion; degrons are variants of IKZF1/3 zinc finger 2; compound dose not given here
Conditions: Jurkat, 18 h
Description: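 Pooled library of 8380 IKZF3 ZF2 degron mutants (positions 146-167 varied within the IKZF3 130-189 degron; only the varied core is printed, flanks not printed) fused to EGFP with IRES-mCherry, lentivirally expressed in Jurkat cells. mCherry+ cells were treated with one IMiD compound for 18 h (dose not stated) and FACS-sorted into EGFP-low and EGFP+ populations. Degron sequences were counted by NGS, and log2FC (EGFP-low vs EGFP+) was estimated by limma voom over 3 biological replicates.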

[1] = compound: compound 19 (5-tert-butyl-thalidomide)
[2] = compound: compound 22 (5-morpholino-thalidomide)
[3] = compound: compound 33 (diphenyl IMiD analogue)
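Note: pooled lentiviral library of zinc finger degron-EGFP fusions in mCherry-positive Jurkat cells, FACS-sorted after compound exposure, with degron abundance counted by next-generation sequencing.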

FTCEICGAYFTQKGNLLRHIKL [46F_47T_49E_50I_52G_53A_54Y_55F_67L_, Q9UKT9]
log2 fold change of degron read counts [1]: 0.598 | log2 fold change of degron read counts [2]: 1.53 | log2 fold change of degron read counts [3]: 2.02 | log2 fold change of degron read counts (compound: thalidomide): 2.85

FICNICGATFTQKGNLLRHIKL [46F_47I_49N_50I_52G_53A_54T_55F_67L_, Q9UKT9]
log2 fold change of degron read counts [1]: -1.79 | log2 fold change of degron read counts [2]: 0.00658 | log2 fold change of degron read counts [3]: 1.15 | log2 fold change of degron read counts (compound: thalidomide): 1.1

FQCNICGAQFTQKGNLLRHIKL [46F_47Q_49N_50I_52G_53A_54Q_55F_67L_, Q9UKT9]
log2 fold change of degron read counts [1]: -0.94 | log2 fold change of degron read counts [2]: 1.3 | log2 fold change of degron read counts [3]: 1.62 | log2 fold change of degron read counts (compound: thalidomide): 3.28

FVCNICGAQFTQKGNLLRHIKL [46F_47V_49N_50I_52G_53A_54Q_55F_67L_, Q9UKT9]
log2 fold change of degron read counts [1]: -0.604 | log2 fold change of degron read counts [2]: 1.47 | log2 fold change of degron read counts [3]: 2.69 | log2 fold change of degron read counts (compound: thalidomide): 1.92

FRCNICGAQFTQKGNLLRHIKL [46F_47R_49N_50I_52G_53A_54Q_55F_67L_, Q9UKT9]
log2 fold change of degron read counts [1]: -1.02 | log2 fold change of degron read counts [2]: -0.868 | log2 fold change of degron read counts [3]: -0.156 | log2 fold change of degron read counts (compound: thalidomide): 0.111

FACNICGAQFTQKGNLLRHIKL [46F_47A_49N_50I_52G_53A_54Q_55F_67L_, Q9UKT9]
log2 fold change of degron read counts [1]: 2.04 | log2 fold change of degron read counts [2]: 1.62 | log2 fold change of degron read counts [3]: 0.179 | log2 fold change of degron read counts (compound: thalidomide): -0.104

FYCNICGAQFTQKGNLLRHIKL [46F_47Y_49N_50I_52G_53A_54Q_55F_67L_, Q9UKT9]
log2 fold change of degron read counts [1]: 2.24 | log2 fold change of degron read counts [2]: 3.15 | log2 fold change of degron read counts [3]: 1.75 | log2 fold change of degron read counts (compound: thalidomide): 0.339

FWCNICGAQFTQKGNLLRHIKL [46F_47W_49N_50I_52G_53A_54Q_55F_67L_, Q9UKT9]
log2 fold change of degron read counts [1]: 2.02 | log2 fold change of degron read counts [2]: 3.59 | log2 fold change of degron read counts [3]: 1.86 | log2 fold change of degron read counts (compound: thalidomide): 0.626
